# Results taken from paper PMC7862700, “An all-to-all approach to the identification of sequence-specific readers for epigenetic DNA modifications on cytosine”.
# Key:
# Assay in all cases: DAPPL (digital affinity profiling via proximity ligation, sequencing); 10 mM Tris-HCl pH 7.5, 50 mM NaCl, 1 mM DTT, 4% glycerol, room temperature, 30 min; GST-TFs on glutathione beads, 16-mer random dsDNA library, 0.1% formaldehyde crosslink after washing; high values mean tight binding
# FEV = target: T1, FEV (Homo sapiens, UniProt Q99581 1-238); settings: protein: recombinant; tags: N-terminal GST; dsDNA, one strand shown
# T1 sequence: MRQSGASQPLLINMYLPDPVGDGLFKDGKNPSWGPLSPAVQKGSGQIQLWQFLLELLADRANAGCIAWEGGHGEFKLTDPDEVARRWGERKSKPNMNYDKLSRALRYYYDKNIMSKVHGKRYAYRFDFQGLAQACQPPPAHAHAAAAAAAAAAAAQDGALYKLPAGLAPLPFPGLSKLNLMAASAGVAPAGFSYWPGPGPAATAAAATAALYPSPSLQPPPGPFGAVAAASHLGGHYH
# How it was run: (§1)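 In yeast, human transcription factors were expressed with a GST fusion, then pulled down on glutathione beads and given DNA barcodes. Pooled with a tag-only sample, they were exposed to 200 nmole of a 16-mer random double-stranded DNA library (Tris/NaCl/DTT/glycerol buffer, room temperature, 30 min), washed, crosslinked with 0.1% formaldehyde, proximity-ligated using BsaI/T4 ligase for 1 h at 37 °C, PCR-amplified and read on an Illumina NextSeq500. Each hexamer's frequency of reads for a factor, divided by the matching frequency for the tag-only sample, gives the binding signal.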
# ETV5 = ETV5 (Homo sapiens, UniProt P41161 1-510); settings: protein: recombinant; tags: N-terminal GST; dsDNA, one strand shown
# Chain of ETV5 (P41161 whole entry): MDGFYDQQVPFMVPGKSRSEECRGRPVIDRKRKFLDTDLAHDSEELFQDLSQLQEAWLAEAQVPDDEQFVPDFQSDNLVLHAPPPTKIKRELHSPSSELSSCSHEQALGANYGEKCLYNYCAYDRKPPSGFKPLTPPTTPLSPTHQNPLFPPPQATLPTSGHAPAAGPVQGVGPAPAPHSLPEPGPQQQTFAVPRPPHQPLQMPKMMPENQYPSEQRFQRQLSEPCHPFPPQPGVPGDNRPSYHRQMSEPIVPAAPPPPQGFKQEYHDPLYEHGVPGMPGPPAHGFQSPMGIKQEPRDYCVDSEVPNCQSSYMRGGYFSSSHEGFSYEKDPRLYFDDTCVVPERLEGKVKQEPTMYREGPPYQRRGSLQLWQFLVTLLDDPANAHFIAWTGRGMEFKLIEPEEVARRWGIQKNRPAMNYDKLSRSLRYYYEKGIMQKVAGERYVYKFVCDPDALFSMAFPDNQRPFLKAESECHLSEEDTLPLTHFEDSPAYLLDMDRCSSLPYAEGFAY
# How it was run: as §1
# HSF1 = HSF1 (Homo sapiens, UniProt Q00613 1-529); settings: protein: recombinant; tags: N-terminal GST; chain copies: 3; dsDNA, one strand shown
# Chain of HSF1 (Q00613 whole entry): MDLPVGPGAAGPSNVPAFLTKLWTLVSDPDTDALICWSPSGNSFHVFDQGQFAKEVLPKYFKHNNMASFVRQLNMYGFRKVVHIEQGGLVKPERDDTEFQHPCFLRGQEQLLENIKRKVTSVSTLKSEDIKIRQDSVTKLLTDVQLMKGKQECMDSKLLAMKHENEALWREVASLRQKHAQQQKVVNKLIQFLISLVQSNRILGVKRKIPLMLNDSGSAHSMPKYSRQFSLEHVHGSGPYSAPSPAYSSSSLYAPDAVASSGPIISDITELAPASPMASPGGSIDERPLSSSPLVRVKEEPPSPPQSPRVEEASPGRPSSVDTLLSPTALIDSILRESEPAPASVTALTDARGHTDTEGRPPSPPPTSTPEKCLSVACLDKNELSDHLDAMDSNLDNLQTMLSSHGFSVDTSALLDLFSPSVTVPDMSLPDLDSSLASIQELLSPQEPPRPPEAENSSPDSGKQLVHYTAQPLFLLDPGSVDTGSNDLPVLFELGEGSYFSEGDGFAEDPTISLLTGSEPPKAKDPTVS
# How it was run: as §1
# SPIC = target: T2, SPIC (Homo sapiens, UniProt Q8N5J4 1-248); settings: protein: recombinant; tags: N-terminal GST; dsDNA, one strand shown
# T2 sequence: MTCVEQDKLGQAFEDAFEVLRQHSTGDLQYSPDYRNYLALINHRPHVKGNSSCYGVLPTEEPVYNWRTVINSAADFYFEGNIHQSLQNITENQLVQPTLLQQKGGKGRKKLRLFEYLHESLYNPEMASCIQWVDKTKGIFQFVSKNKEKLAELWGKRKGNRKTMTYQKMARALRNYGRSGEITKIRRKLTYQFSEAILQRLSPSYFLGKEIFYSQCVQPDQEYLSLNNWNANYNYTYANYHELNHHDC
# How it was run: as §1
# ELF4 = ELF4 (Homo sapiens, UniProt Q99607 1-663); settings: protein: recombinant; tags: N-terminal GST; dsDNA, one strand shown
# Chain of ELF4 (Q99607 whole entry): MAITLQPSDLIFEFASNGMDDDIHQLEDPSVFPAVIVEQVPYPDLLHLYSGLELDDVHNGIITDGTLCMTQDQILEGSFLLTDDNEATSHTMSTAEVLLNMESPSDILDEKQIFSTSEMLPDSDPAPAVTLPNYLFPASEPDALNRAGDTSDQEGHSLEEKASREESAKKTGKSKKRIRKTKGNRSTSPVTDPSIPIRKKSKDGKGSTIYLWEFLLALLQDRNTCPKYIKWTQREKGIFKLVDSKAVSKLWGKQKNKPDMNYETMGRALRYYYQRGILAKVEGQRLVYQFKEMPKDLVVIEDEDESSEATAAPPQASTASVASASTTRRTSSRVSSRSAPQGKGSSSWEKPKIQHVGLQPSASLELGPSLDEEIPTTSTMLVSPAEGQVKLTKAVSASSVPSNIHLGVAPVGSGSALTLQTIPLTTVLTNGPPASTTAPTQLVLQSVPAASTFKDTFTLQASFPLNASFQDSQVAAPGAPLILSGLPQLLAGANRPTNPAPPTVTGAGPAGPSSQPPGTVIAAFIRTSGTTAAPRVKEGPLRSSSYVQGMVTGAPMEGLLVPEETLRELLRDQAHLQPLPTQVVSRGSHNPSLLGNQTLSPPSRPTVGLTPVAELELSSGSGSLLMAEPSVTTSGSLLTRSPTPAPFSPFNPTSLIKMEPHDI
# How it was run: as §1
# ETV2 = target: T3, ETV2 (Homo sapiens, UniProt O00321 1-342); settings: protein: recombinant; tags: N-terminal GST; dsDNA, one strand shown
# T3 sequence: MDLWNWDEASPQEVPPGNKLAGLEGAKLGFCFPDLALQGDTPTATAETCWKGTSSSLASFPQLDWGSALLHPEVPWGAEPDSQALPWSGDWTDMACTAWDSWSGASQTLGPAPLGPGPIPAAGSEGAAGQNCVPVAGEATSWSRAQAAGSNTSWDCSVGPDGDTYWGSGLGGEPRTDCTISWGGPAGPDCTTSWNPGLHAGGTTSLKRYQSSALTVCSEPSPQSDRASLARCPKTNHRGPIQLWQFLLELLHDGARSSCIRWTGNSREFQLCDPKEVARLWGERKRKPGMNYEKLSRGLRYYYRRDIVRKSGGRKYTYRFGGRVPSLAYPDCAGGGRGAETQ
# How it was run: as §1
# ELF3 = target: T4, ELF3 (Homo sapiens, UniProt P78545 1-371); settings: protein: recombinant; tags: N-terminal GST; dsDNA, one strand shown
# T4 sequence: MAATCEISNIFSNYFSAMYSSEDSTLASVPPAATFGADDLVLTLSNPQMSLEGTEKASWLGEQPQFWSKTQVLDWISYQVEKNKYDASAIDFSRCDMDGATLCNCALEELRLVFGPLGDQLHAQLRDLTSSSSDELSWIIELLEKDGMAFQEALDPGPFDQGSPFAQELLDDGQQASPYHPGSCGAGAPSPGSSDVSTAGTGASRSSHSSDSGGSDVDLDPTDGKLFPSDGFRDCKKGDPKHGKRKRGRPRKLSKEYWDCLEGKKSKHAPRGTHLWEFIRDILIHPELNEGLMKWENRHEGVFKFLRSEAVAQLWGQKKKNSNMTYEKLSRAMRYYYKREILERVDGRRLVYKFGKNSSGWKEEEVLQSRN
# How it was run: as §1
# CRX = CRX (Homo sapiens, UniProt O43186 1-299); settings: protein: recombinant; tags: N-terminal GST; dsDNA, one strand shown
# Chain of CRX (O43186 whole entry): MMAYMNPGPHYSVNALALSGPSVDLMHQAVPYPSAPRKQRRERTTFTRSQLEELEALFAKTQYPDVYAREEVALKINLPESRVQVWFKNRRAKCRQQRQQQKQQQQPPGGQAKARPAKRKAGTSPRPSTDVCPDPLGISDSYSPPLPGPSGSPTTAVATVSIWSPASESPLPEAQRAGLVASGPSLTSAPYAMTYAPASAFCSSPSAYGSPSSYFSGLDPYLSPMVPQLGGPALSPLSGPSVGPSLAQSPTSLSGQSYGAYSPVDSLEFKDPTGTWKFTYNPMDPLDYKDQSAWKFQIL
# How it was run: as §1
# ETV1 = ETV1 (Homo sapiens, UniProt P50549 1-477); settings: protein: recombinant; tags: N-terminal GST; dsDNA, one strand shown
# Chain of ETV1 (P50549 whole entry): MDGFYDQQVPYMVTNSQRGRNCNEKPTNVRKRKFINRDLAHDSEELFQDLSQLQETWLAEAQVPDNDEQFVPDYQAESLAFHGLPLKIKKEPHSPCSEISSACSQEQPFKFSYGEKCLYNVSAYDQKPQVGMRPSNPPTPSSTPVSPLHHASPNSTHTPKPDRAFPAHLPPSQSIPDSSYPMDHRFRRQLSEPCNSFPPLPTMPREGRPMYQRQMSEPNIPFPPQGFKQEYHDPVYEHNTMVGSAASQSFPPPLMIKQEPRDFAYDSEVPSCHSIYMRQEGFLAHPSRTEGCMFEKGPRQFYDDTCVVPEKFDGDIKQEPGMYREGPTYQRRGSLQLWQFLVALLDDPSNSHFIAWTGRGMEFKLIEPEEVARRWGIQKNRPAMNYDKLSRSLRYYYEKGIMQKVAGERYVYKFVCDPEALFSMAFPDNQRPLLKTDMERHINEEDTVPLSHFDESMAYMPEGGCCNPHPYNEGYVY
# How it was run: as §1
# ERF = target: T5, ERF (Homo sapiens, UniProt P50548 1-548); settings: protein: recombinant; tags: N-terminal GST; dsDNA, one strand shown
# T5 sequence: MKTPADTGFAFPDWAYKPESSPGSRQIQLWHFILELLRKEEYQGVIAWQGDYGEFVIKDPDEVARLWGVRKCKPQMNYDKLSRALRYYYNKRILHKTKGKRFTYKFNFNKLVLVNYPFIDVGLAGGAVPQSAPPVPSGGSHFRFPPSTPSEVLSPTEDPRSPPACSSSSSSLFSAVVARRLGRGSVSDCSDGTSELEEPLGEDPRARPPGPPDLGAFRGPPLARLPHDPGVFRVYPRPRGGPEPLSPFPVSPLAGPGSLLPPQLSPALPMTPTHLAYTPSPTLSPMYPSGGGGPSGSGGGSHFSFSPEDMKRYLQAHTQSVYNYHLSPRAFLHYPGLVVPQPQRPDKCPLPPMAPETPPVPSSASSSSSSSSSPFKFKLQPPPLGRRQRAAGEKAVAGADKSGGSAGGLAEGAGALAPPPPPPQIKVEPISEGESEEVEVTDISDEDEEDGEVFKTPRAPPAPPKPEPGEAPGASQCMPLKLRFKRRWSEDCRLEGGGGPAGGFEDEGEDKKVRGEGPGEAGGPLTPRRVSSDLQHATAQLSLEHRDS
# How it was run: as §1
# ETV3L = target: T6, ETV3L (Homo sapiens, UniProt Q6ZN32 1-361); settings: protein: recombinant; tags: N-terminal GST; dsDNA, one strand shown
# T6 sequence: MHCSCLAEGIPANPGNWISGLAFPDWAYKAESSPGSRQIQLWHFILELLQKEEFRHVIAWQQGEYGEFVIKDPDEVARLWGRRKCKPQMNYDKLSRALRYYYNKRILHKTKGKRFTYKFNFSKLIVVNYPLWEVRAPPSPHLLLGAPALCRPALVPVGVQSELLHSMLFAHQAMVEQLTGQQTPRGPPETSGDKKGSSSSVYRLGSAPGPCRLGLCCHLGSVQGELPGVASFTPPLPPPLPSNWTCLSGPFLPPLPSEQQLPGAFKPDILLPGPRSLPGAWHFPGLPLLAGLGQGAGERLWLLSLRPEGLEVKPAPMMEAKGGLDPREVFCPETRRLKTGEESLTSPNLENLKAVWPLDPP
# How it was run: as §1
# ETS2 = target: T7, ETS2 (Homo sapiens, UniProt P15036 1-469); settings: protein: recombinant; tags: N-terminal GST; dsDNA, one strand shown
# T7 sequence: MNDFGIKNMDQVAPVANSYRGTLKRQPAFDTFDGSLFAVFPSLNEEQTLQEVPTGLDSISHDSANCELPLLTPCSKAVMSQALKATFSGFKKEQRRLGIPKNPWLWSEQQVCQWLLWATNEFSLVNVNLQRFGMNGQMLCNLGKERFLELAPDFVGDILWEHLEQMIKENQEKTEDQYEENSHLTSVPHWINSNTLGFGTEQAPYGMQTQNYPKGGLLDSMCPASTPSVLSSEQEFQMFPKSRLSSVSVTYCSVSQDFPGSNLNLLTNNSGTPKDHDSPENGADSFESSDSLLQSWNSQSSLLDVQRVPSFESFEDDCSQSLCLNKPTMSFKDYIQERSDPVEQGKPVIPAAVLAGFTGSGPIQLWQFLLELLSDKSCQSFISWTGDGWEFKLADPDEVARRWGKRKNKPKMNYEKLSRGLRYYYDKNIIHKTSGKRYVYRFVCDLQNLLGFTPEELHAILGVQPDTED
# How it was run: as §1
# ETV7 = target: T8, ETV7 (Homo sapiens, UniProt Q9Y603 1-341); settings: protein: recombinant; tags: N-terminal GST; dsDNA, one strand shown
# T8 sequence: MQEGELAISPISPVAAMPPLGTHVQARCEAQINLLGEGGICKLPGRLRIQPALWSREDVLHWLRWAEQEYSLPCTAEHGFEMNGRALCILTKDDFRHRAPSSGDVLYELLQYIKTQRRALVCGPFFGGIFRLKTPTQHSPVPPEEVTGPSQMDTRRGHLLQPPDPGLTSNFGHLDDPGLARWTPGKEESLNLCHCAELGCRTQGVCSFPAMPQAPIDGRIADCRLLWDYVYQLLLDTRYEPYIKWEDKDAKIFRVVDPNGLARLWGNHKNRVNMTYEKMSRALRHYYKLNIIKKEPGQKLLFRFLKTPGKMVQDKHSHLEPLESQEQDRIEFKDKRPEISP
# How it was run: as §1
# ELF5 = target: T9, ELF5 (Homo sapiens, UniProt Q9UKW6-2 1-255); settings: protein: recombinant; tags: N-terminal GST; dsDNA, one strand shown
# T9 sequence: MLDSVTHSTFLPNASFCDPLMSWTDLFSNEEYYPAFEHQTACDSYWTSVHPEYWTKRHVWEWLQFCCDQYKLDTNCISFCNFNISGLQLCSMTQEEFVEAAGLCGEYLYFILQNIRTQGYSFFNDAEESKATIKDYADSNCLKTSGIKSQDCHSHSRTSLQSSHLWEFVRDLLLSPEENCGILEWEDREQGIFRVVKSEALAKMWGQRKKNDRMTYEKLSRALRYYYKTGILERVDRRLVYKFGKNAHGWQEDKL
# How it was run: as §1
# ETV3 = target: T10, ETV3 (Homo sapiens, UniProt P41162-2 1-143); settings: protein: recombinant; tags: N-terminal GST; dsDNA, one strand shown
# T10 sequence: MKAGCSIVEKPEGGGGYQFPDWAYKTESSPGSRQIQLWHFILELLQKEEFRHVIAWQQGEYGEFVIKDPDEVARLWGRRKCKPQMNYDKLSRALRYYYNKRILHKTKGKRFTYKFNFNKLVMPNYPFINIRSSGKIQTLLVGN
# How it was run: as §1
sequence,measurement,setting,value
ACGATC,binding signal,FEV,"1.07 fold enrichment (6-mer frequency, TF over GST control)"
same,binding signal,ETV5,"1.06 fold enrichment (6-mer frequency, TF over GST control)"
same,binding signal,HSF1,"1.15 fold enrichment (6-mer frequency, TF over GST control)"
same,binding signal,SPIC,"1.02 fold enrichment (6-mer frequency, TF over GST control)"
same,binding signal,ELF4,"1.08 fold enrichment (6-mer frequency, TF over GST control)"
same,binding signal,ETV2,"1.09 fold enrichment (6-mer frequency, TF over GST control)"
same,binding signal,ELF3,"1.04 fold enrichment (6-mer frequency, TF over GST control)"
same,binding signal,CRX,"1.14 fold enrichment (6-mer frequency, TF over GST control)"
same,binding signal,ETV1,"1.05 fold enrichment (6-mer frequency, TF over GST control)"
same,binding signal,ERF,"1.16 fold enrichment (6-mer frequency, TF over GST control)"
same,binding signal,ETV3L,"1.02 fold enrichment (6-mer frequency, TF over GST control)"
same,binding signal,ETS2,"1.14 fold enrichment (6-mer frequency, TF over GST control)"
same,binding signal,ETV7,"1 fold enrichment (6-mer frequency, TF over GST control)"
same,binding signal,ELF5,"1.01 fold enrichment (6-mer frequency, TF over GST control)"
same,binding signal,ETV3,"1.03 fold enrichment (6-mer frequency, TF over GST control)"
